Screening results as filed in PubChem.
Shown are actives, neighbours in structure and some others; about 6% of the full set was active somewhere.
D1 potentiator = human D1 dopamine receptor positive modulation. 360,000 compounds, 0.036% hits. P21728. potentiation, % at 10 µM. HEK293 TREx D1 cells, calcium flux, dopamine EC20 potentiation. AID 504651; in the data active means potentiation above about 30%; further: 0% is about no effect
D3 antag = D3 dopamine receptor (human) antagonism. D3R cells, DiscoveRx beta-arrestin luminescence, antagonist mode; hits give low values. max response, negative = inhibition, %. 360,000 compounds, 2.5% hits. AID 652054; in the data active means max response below about -50%; inconclusive means no clear call, values can overlap the other calls; further: on the % scale 0 is the no-effect control and ±100 the full control effect
Target sequence (P35462 whole entry, looked up): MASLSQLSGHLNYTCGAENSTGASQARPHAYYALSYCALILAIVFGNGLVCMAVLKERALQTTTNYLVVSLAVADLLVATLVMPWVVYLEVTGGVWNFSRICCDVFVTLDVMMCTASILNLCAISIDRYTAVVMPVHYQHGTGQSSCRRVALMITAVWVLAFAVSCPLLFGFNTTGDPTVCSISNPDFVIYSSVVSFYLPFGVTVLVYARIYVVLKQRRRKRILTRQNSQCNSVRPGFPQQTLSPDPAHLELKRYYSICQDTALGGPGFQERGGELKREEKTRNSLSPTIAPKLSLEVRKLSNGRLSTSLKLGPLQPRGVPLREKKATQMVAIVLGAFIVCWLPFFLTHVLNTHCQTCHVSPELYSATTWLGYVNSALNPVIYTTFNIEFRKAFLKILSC
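Cells plated overnight at 1500 cells/well, then exposed to library compounds with dopamine controls for 90 minutes at 37 degrees C. DiscoveRx reagent added for 30–60 minutes at room temperature; luminescence read, quantitative HTS format.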
D1 antag = blocks dopamine activation of the human D1 receptor; HEK293 TREx D1 cells, calcium flux, dopamine EC80; hits give low values; activity change, negative = inhibition, % at 10 µM; 360,000 compounds, 3.2% hits; AID 504652; in the data active means activity change below about -30%; further: on the % scale 0 is the no-effect control and ±100 the full control effect
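Antagonism measured as reduced calcium response to an EC80 dopamine addition following 180 s compound pre-read; cells were inducible HEK293 Trex D1 plated overnight at 30 C, read kinetically at 1 cycle/sec.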
DRD3 agonist = activates the human D3 dopamine receptor | AID 652048 | max activation, % | P35462 | D3R DiscoveRx beta-arrestin cells, luminescence, 90 min | 410,000 compounds, 0.58% hits; in the data active means max activation above about 30%; further: 0% is about no effect
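Agonist-mode cell screen: cells plated at 1500/well and incubated overnight at 37 °C, then exposed to library compounds for 90 min at 37 °C. Detection reagent was added for 30–60 min at room temperature, and luminescence was read.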
Chronic BCR inh = chronic active BCR signaling inhibition; ABC-DLBCL IkBa-CBG/CBR reporter, luminescence ratio, 4 h; Potency, µM (top dose mostly 46.1 µM), without a hit: top-dose activity change, negative = inhibition, usual class: inhibitors; 340,000 compounds, 0.05% hits; active means well fitted inhibition curve with a large enough effect in the signal ratio, with a control signal flat, not every such curve was filed as active; inconclusive means small, poorly fitted or top-dose-only effect, or effect the other way, or a change in a side signal; the % refers to the signal ratio;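 further: potency means the concentration at half of the fitted maximal effect; plate controls were basal doxycycline-induced cells for no effect and cells given 10 µM MG132 for full effect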
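Compounds up to 46 uM were incubated four hours with TMD8 cells whose green CBG68 luciferase is fused to IkappaBalpha; red CBR luminescence normalised the signal, and concentration-effect curves were fitted to fusion, red and ratio data.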
D1 ag = human D1 receptor agonism | HEK293 T-REx D1 cells, calcium flux, agonist mode | activation, % at 2 µM | 360,000 compounds, 1% hits; in the data active means activation above about 30%; further: 0% is about no effect
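Tetracycline-induced HEK293 TREx D1 cells, force-coupled to calcium signalling, were dye-loaded with a no-wash calcium kit. Compound was pin-added after a 10 s baseline. Fluorescence was read kinetically at 1 cycle/s for 180 s, with calcium rises flagged as agonism.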
Starred values were filed as active, the others as inactive; ? = inconclusive; · = not tested or not shown; ! = a repeat was not active.

SMILES	D1 potentiator	D3 antag	D1 antag	DRD3 agonist	Chronic BCR inh	D1 ag
CC1CCCN(S(=O)(=O)c2ccc(NC(=O)CN3CCN(C)CC3)cc2)C1 (stereo not given)	4.8	5.1	-1.7	-2.8	?	4.6
COc1ccc(/C=C2\SC(=S)N(CC3CCCO3)C2=O)cc1 (stereo not given)	0.5	9.0	1.7	-2.5	?	12.2
COCCNC(=O)CSc1nc2cc3c(cc2c(=O)n1CCCCCC(=O)NCCc1ccc(OC)c(OC)c1)OCO3	-0.8	·	5.0	11.4	-5.2%	1.5
CC1(C)OC(=O)C2(Cc3c(F)cccc3N3CCCC32)C(=O)O1 (stereo not given)	5.2	·	-22.3	·	·	2.3
CCCCCCCCN1C(=O)[C@H](CC(=O)NCc2cccs2)C[C@@]2(C(=O)OC)CCCCC=C12	·	-8.0	·	-6.1	·	·
COC(=O)c1c(NC(=O)c2ccccc2)sc(Cc2ccccc2)c1C	9.2	4.2	-1.7	-0.1	?	3.6
COc1ccccc1C(=O)NCCC(=O)NC(C)c1ccc(-n2ccnc2)cc1 (stereo not given)	-6.4	27.3	-22.3	1.4	1.3%	6.5
CCn1c(C)c(C)c2cc(C(=O)NCc3ccc(N(C)C)cc3)ccc21	-5.1	·	-2.8	-26.1	·	3.8
O=C1NC(=O)/C(=C/c2ccccc2OCc2ccccc2)S1	-4.5	-10.7	-11.2	1.9	?	5.2
CN(C)S(=O)(=O)c1cccc(CNCC2COc3ccccc3O2)c1 (stereo not given)	-7.7	?	-4.6	30.7*	-5.1%	7.3
Cn1c(NCc2cccnc2)nc2cc(-c3ccc(C(=O)N4CCOCC4)cc3)sc2c1=O	·	-78.4*	·	-14.2	·	·
CCOc1ccc(OCC)c(NC(=O)C2CCN(S(=O)(=O)c3ccc4c(c3)CC(C)N4C(C)=O)CC2)c1 (stereo not given)	6.3	-11.2	-34.6*!	2.1	?	1.0
COc1ccc(NC(=O)CN(Cc2ccccc2)S(=O)(=O)c2ccc3nc(C)sc3c2)cc1	-8.0	·	-22.8	-4.1	·	4.5
O=C1c2ccccc2C(c2nnnn2-c2ccc3c(c2)OCCO3)N1Cc1ccc2c(c1)OCO2 (stereo not given)	·	-29.1	·	-2.8	·	·
COc1cccc(-c2cc(C(F)(F)F)c3c(N)c(C#N)sc3n2)c1	16.9	·	-9.3	·	-6.4%	34.3*
CN(C)CCCN1c2ccc(O)cc2Sc2ccc(Cl)cc21	·	-109.6*	·	-8.3	·	·
Cc1ccc(Cl)cc1NC(=O)C1CCN(c2nnc(C)c3c(C)n(-c4ccccc4)nc23)CC1	-0.1	·	6.5	3.2	·	0.1
CCCCN(C)C(=O)C1CCN(C/C(C)=C/c2ccccc2)CC1	-4.2	-64.8*	12.3	1.1	-9.2%	0.0
CN(C)c1nc2c(c(=O)[nH]c(=O)n2C)n1CCOc1ccccc1	-6.4	7.2	12.4	3.9	-10.3%	1.5
N#Cc1c(NC(=O)/C=C/c2ccco2)sc2c1CCCC2	-3.5	-59.6*	11.7	-7.1	?	0.8
COCCN1C(=O)CSCC1(C)C(=O)NC(C)C (stereo not given)	·	-9.4	·	0.0	·	·
COc1ccc(CCNC(=O)C(=O)NCC2OCCCN2S(=O)(=O)c2cc(C)ccc2C)cc1 (stereo not given)	3.1	15.5	-44.1*	5.1	0.4%	0.7
Cc1ccc(C(=O)c2ccccc2C(=O)OCC(=O)NCCc2ccc(Cl)cc2Cl)cc1	-5.9	1.4	6.3	3.5	-13.3%	11.7
COc1ccccc1NC(=O)CN1C(=O)C(c2ccc(F)cc2)=NC12CCCCC2	1.6	·	-4.0	5.8	·	-0.1
CCCCCC(=O)N/N=C/c1ccccc1[N+](=O)[O-]	3.1	1.7	-4.5	5.9	-3.2%	0.7
SMILES	D1 potentiator	D3 antag	D1 antag	DRD3 agonist	Chronic BCR inh	D1 ag
CC1(C)CC(=O)C2=C(C1)Nc1ccccc1N=C2	9.8	·	-11.1	·	6.5%	38.7*
N#C/C(=C\c1cn(Cc2ccc(F)cc2)c2ccccc12)C(=O)NCc1ccco1	-10.9	-3.7	-35.8*	15.0	?	7.2
N=c1oc2c3c4c(cc2cc1C(=O)Nc1ccccc1)CCCN4CCC3	-8.2	14.3	-87.9*	4.7	-0.2%	384.6*
O=C1CC(c2ccccc2)=NN1c1nc(-c2ccccc2)cs1	13.2	14.1	-24.3	47.4*	4.0%	0.7
CN1CCN(CC(O)(c2ccc(Cl)cc2)c2ccc(Cl)cc2)CC1	-7.9	-20.2	-30.0*	-5.7	?	24.3
CCC1CCCCN1CCCNC(=O)CCC(=O)N1CCOc2ccccc21 (stereo not given)	0.4	-8.8	-30.2*	-2.9	5.2%	5.0
COc1ccc(/C=C(\NC(=O)c2ccccc2)C(=O)N2CCCCC2)cc1OC	-5.2	15.7	-3.0	2.6	?	7.3
COc1ccccc1C1CCN(Cc2cccc(C(=O)N3CCC(O)CC3)c2)CC1	-6.4	-110.3*	0.6	-2.9	3.1%	0.7
COc1ccc(Nc2oc(COc3ccc(Cl)cc3)nc2C#N)cc1	-4.4	-10.3	0.3	0.3	-19.9%	-0.9
O=C(COC(=O)c1cc(=O)[nH]c2ccccc12)Nc1cccc(S(=O)(=O)N2CCOCC2)c1	-12.2	-11.0	-8.7	-3.7	-13.3%	3.9
CC1CCCN(CCCNC(=O)c2ccc(NC(=O)C3=CSCCO3)cc2)C1 (stereo not given)	10.5	9.7	-5.8	-13.2	0.1%	2.6
NC1=NC(=O)C(=Cc2ccccc2)S1	·	-5.0	·	-3.3	·	·
COc1ccccc1-n1c(C)nc(=O)c(-c2ccccc2)c1C	-1.6	16.6	12.3	5.5	?	1.4
O=[N+]([O-])c1ccccc1OCCCN1CCc2ccccc2C1	-14.8	-102.7*	-26.2	-21.4	-4.1%	1.6
COc1ccc(C(=O)NC(C)CCc2ccccc2)cc1 (stereo not given)	-0.6	-10.8	-2.2	-5.7	?	0.3
CCCCN(C)C(=O)C1CCC(CNS(=O)(=O)c2ccc3c(c2)CC(C)N3C(C)=O)CC1 (stereo not given)	-8.8	20.3	-35.8*!	2.3	6.3%	2.2
COc1ccc(CCC(=O)NNC(=O)c2ccc(F)cc2)cc1	-4.5	5.2	-30.0*	-2.7	-8.9%	0.7
CCOc1ccc(NC(=O)N2CCC(c3ccc(C)cc3)C2)cc1 (stereo not given)	-6.0	-10.3	-30.9*!	8.2	13.4%	0.6
O=C(O)CCC(C(=O)O)n1c(O)c(C2=c3ccccc3=NC2=O)sc1=S (stereo not given)	1.6	-102.8*	-2.1	-9.4	12.3%	1.9
CCOCCCN(C(=O)Nc1ccc(Cl)cc1)C1CCN(C(C)=O)CC1	0.4	·	-30.5*	7.1	?	-0.1
O=c1c2ccccc2nc(-c2ccco2)n1Cc1ccccc1	3.0	15.3	-13.2	-6.9	·	1.4
CC(C)(C)c1ccc(Cn2nnc3c(=O)[nH]c(C4CCN(C(=O)c5ccco5)CC4)nc32)cc1	2.5	8.2	14.4	31.5*	-19.1%	0.1
COc1ccc(N2CCN(C(=O)Cn3c(-c4cccs4)cc4ccccc43)CC2)cc1	1.8	·	-2.3	11.0	·	2.6
Cc1ccc(OCc2nc(-c3ccc(C(=O)N4CCN(c5ccccc5)CC4)cc3)oc2C)cc1	-0.3	·	3.0	0.7	·	2.3
Cc1nc(Nc2ccc(Cl)cc2Cl)sc1C(=O)Nc1ccccc1	4.1	4.0	-1.0	5.5	?	-0.1
